Screening results (PubChem)
Tau fluor cs – Counterscreen qHTS for Inhibitors of Tau Fibril Formation, Fluorescence Polarization; AID 1463, 2008; Potency, µM (doses to about 57.7 µM); 280,000 compounds, 0.93% hits; tau K18 P301L Alexa594 fluorescence, heparin fibrillization; also: nearly all actives have a fitted effect of over 55% in size
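Human tau K18 P301L (15 uM unlabeled, 0.24 uM Alexa 594-labeled) in 100 mM sodium acetate pH 7 with 20 uM heparin, 6 hr at 37 C. ThT 30 uM added, 1 hr ambient; Alexa 594 FP and total fluorescence read at 555/632 nm.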
Sfp PPTase inh – qHTS Assay for Inhibitors of Bacillus subtilis Sfp phosphopantetheinyl transferase (PPTase). Biochemical Sfp PPTase activity, qHTS. 4'-phosphopantetheinyl transferase ffp (Bacillus subtilis), Q9F4F7. 310,000 compounds, 3.5% hits. Potency, µM, hits mostly inhibitors;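 also: the enzyme is Sfp with the accession as filed and its product quenches rhodamine fluorescence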
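Fluorescence-quenching assay: 15 nM Sfp-PPTase preincubated 15 min at room temperature with compound, then 5 uM rhodamine-CoA and 12.5 uM BHQ-2-labelled YbbR peptide added. Fluorescence (ex 525/em 598 nm) read at start and after 30 min; difference gives rate.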
Coupling enz – qHTS Assay for Inhibitors of Fructose-1,6-bisphosphate Aldolase from Giardia Lamblia: Coupling assay counterscreen. 290,000 compounds, 0.67% hits. activity change, negative = inhibition, % at 58.2 µM, hits read low. AID 2472, 2010. coupling enzyme system counterscreen, AmpLite Red fluorescence; in the data active = activity change below about -30%
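Counterscreen lacking aldolase: glyceraldehyde-3-phosphate coupling-enzyme reagent preincubated 10 min at RT with compound (at 57.5 uM final), then substrate/coupling system with AmpLite Red added; fluorescence read at 525/598 nm after 20 min RT.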
G9a inh – qHTS Assay for Inhibitors of Histone Lysine Methyltransferase G9a | Histone-lysine N-methyltransferase EHMT2 (Homo sapiens), Q96KQ7 | G9a H3K9 monomethylation, AlphaScreen, 2 h | Potency, µM (titrated, usually from 102 µM), hits mostly inhibitors | 350,000 compounds, 8.8% hits | AID 504332, 2011; also: nearly all actives have a fitted effect of over 75% in size
Target sequence (Q96KQ7 913-1193 limits assumed): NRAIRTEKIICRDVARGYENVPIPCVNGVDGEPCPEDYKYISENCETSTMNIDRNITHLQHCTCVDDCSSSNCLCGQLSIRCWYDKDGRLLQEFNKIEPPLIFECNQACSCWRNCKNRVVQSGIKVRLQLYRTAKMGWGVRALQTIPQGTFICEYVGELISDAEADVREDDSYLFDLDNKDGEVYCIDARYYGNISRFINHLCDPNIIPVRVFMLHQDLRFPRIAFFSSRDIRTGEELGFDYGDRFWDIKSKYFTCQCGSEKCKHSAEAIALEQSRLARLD
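Enzyme 20 nM + cpd, 15 min RT; add b-H3K9 pep 500 nM / SAM 20 uM; 2 h RT; anti-H3K9me1 Ab 0.5 ug/mL + SA donor / anti-rabbit acceptor beads 20 ug/mL each, 10 min; AlphaScreen read.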
Tau FP inhib – qHTS for Inhibitors of Tau Fibril Formation, Fluorescence Polarization; Microtubule-associated protein tau (Homo sapiens), P10636; K18 P301L tau heparin fibrillization, Alexa594 FP, 6 h; 280,000 compounds, 0.39% hits; Potency, µM (titrated, usually from 57.7 µM), actives largely listed as inhibitors; also: nearly all actives have a fitted effect of over 55% in size
Target sequence (P10636 561-689 P618L limits assumed): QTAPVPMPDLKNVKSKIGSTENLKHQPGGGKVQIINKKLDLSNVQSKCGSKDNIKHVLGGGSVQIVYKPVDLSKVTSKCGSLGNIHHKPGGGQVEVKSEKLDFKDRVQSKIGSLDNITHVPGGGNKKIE
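Heparin (20 uM) drove fibril formation of recombinant tau K18 P301L, 15 uM unlabeled with 0.24 uM Alexa 594 label, for 6 hr at 37 C in 100 mM sodium acetate pH 7. Fluorescence polarization (555/632 nm) read 1 hr after 30 uM ThT.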
Tau ThT inhib – qHTS for Inhibitors of Tau Fibril Formation, Thioflavin T Binding; Microtubule-associated protein tau (Homo sapiens), P10636; recombinant tau K18 P301L (four-repeat tau fragment), heparin-induced fibrillization, ThT fluorescence; Potency, µM (highest dose often 57.4 µM), most hits filed as inhibitors; 270,000 compounds, 2.1% hits; also: nearly all actives have a fitted effect of over 55% in size
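Recombinant human tau K18 fragment […] carrying P301L, 15 uM unlabeled plus 0.24 uM Alexa 594-labeled, was fibrillized with 20 uM heparin in 100 mM sodium acetate pH 7 for 6 hr at 37 C; 30 uM ThT fluorescence read after 1 hr.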
Each line names hits and unclear results; the compound was inactive in the other large screens; [ ] = dose if it differs, or a comment. Shown are actives, neighbours in structure and some others; about 11% of the full set was active somewhere. Unless noted, calls follow the shape of the dose curve; as a rule, active = well fitted curve in the direction sought with a large enough effect; inconclusive = small, poorly fitted or top-dose-only effect, or another doubt; inactive = no such curve, though single readings can be large; an effect the other way counts as inactive or inconclusive.

O=C(Nc1ccccc1N1CCCC1)c1ccc(Br)o1	G9a inh 4.47µM
Cc1cc(S(=O)(=O)C(CNC(=O)COc2ccccc2)c2cccs2)ccc1F (stereo not given)	none (no result: Sfp PPTase inh, Coupling enz)
COc1ccc(OC)c(N=C2SCCCN2C(=O)c2ccc(N3C(=O)CCC3=O)cc2)c1	none (no result: Tau fluor cs, Sfp PPTase inh, Coupling enz, Tau FP inhib, Tau ThT inhib)
CC(C)c1ccc(N(CC(=O)NCC2CCCO2)C(=O)Cn2nnc(-c3cccs3)n2)cc1 (stereo not given)	none (no result: G9a inh)
O=C(C1CCCN(S(=O)(=O)c2cccc3cccnc23)C1)N1CCc2ccccc21 (stereo not given)	G9a inh 45µM
Cc1ccc(Cn2cc(/C=N/Nc3ccc([N+](=O)[O-])cn3)c3ccccc32)cc1	Tau fluor cs 11.2µM[quencher], G9a inh 50.1µM, Tau ThT inhib 10µM
COc1ccc(C(=O)Nc2ccccc2C(=O)NC(Cc2ccc(O)cc2)C(=O)NNC(=O)c2ccncc2)cc1 (stereo not given)	G9a inh 1.4µM
COc1ccc(NC(=O)/C(=C\c2ccco2)NC(=O)c2ccco2)cc1	G9a inh inconclusive (no result: Tau fluor cs, Tau FP inhib, Tau ThT inhib)
Cc1ccc2cc(C(c3nnnn3C(C)(C)C)N3CCCC3)c(=O)[nH]c2c1C (stereo not given)	Sfp PPTase inh 45µM, G9a inh 32µM, Tau FP inhib inconclusive, Tau ThT inhib inconclusive
CCCCC(=O)N1C/C=C\C(c2ccc(OC)cc2)N(Cc2ccc(F)cc2)C(=O)C1Cc1ccccc1 (stereo not given)	none (no result: Tau fluor cs, G9a inh, Tau FP inhib, Tau ThT inhib)
COc1ccc(OCC(=O)Nc2nnc(S(=O)(=O)N3CCCCCC3)s2)cc1	Tau fluor cs inconclusive, Tau ThT inhib inconclusive
Cc1ccc(C)c(N2CCN(C3=C(c4ccccc4)C(=O)c4ccccc43)CC2)c1	Tau fluor cs inconclusive, G9a inh 3.2µM, Tau ThT inhib inconclusive (no result: Sfp PPTase inh, Coupling enz)
CC(OC(=O)c1ccc2ccccc2c1)C(=O)N(C)Cc1ccccc1 (stereo not given)	none (no result: Tau fluor cs, Sfp PPTase inh, Coupling enz, Tau FP inhib, Tau ThT inhib)
CC(C)CSc1nc2c(c(=O)[nH]c(=O)n2C)n1CCc1ccccc1	none
Cc1nc2sccn2c(=O)c1S(=O)(=O)Nc1cc(Cl)ccc1O	G9a inh inconclusive, Tau ThT inhib inconclusive (no result: Sfp PPTase inh, Coupling enz)
O=C(N/N=C/c1c[nH]c2ccccc12)c1ccc2c(c1)OCCO2	Tau fluor cs inconclusive, Tau ThT inhib inconclusive (no result: G9a inh)
O=C(NNS(=O)(=O)c1ccccc1[N+](=O)[O-])c1cc2ccccc2cc1O	G9a inh 1.6µM (no result: Tau fluor cs, Tau FP inhib, Tau ThT inhib)
Cc1ccc(NC(=O)CN2CCN(S(=O)(=O)c3ccc(C(C)C)cc3)CC2)cc1F	none (no result: Sfp PPTase inh, Coupling enz)
CCN(c1ccc(NC(=O)COC(=O)c2cc3ccccc3oc2=O)cc1)C(C)C	G9a inh 22µM
CCC(=O)N1CCc2cc(Br)cc(S(=O)(=O)NCCc3ccccc3)c21	none (no result: Sfp PPTase inh, Coupling enz)
COc1ccccc1Nc1nc(-c2sc(N)nc2C)cs1	Sfp PPTase inh 50µM, G9a inh 13µM (no result: Tau fluor cs, Tau FP inhib, Tau ThT inhib)
O=C1C2C3C=CC(CO)(O3)C2C(=O)N1c1ccccc1-c1ccccc1 (stereo not given)	Sfp PPTase inh 1.1µM, G9a inh 0.32µM, Tau ThT inhib inconclusive
CC(C)CC(=O)c1c[nH]c(C(=O)NCc2cccs2)c1	G9a inh 0.22µM
COc1cc(OC)c2cc(C(=O)N/N=C/c3cccc(OC)c3O)[nH]c2c1	Tau fluor cs inconclusive, Tau FP inhib inconclusive, Tau ThT inhib 5µM
COCCN1C(=O)C(=O)/C(=C(/O)c2ccc(S(=O)(=O)N3CCOCC3)cc2)C1c1cccc(OC)c1 (stereo not given)	G9a inh 71µM (no result: Tau fluor cs, Tau FP inhib, Tau ThT inhib)
O=C(NCc1cc(F)cc2c1OCCO2)[C@H]1C[C@@H]1[C@H](NP(=O)(c1ccccc1)c1ccccc1)c1ccccc1	none (no result: G9a inh)
Cc1ccc2nsnc2c1NC(=O)c1cncc(Br)c1	G9a inh 56.2µM, Tau FP inhib inconclusive, Tau ThT inhib inconclusive
CC(=O)NS(=O)(=O)c1ccc(NC(=O)/C=C/c2ccccc2)cc1	G9a inh inconclusive
CCc1ccccc1NC(=O)Nc1ccc2snnc2c1	Tau fluor cs inconclusive, Tau FP inhib inconclusive (no result: Sfp PPTase inh, Coupling enz)
O=C(CN1C(=O)NC2(CCCC2)C1=O)OCCOc1ccc(Cl)cc1	none (no result: Tau fluor cs, Sfp PPTase inh, Coupling enz, Tau FP inhib, Tau ThT inhib)
Fc1cc(F)c2nc(Nc3nc4cc5c(cc4s3)OCO5)sc2c1	Tau fluor cs 5.01µM[quencher], Tau ThT inhib inconclusive
CCCCN(CC)c1nc(-c2ccccc2F)nc2ccccc12	none (no result: Sfp PPTase inh, Coupling enz)
